According to PubChem BioAssay (NCATS):
Records with an inconclusive call do not appear. The source made the active and inactive calls. The call rests on the fitted dose curve; in most records, active means well fitted curve in the direction sought with a large enough effect; inconclusive means small, poorly fitted or top-dose-only effect, or another doubt; inactive means no such curve, though single readings can be large; an effect the other way counts as inactive or inconclusive.

assay: NS1 protein of Zika virus - qHTS assay to identify small molecule inhibitors in human HEK 293 cells (AID 1347053); conditions: HEK293 ZIKV MR766 infection, NS1 TR-FRET, 24 h; series mostly up to 46.1 µM; activity change, negative = inhibition: at the top concentration; further: nearly all actives have a fitted effect of over 55% in size;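 on activity change, negative = inhibition: plate controls were infected untreated cells for no effect and uninfected cells for full effect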
Outline: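 TR-FRET signal from two anti-ZIKV NS1 antibodies quantified NS1 in HEK 293 cells 24 h after MR766 infection at MOI = 0.5; compounds were added 1 h before virus. Uninfected cells and infected cells defined the NS1 normalization range.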
Potency means the concentration at half of the fitted maximal effect.

**Q.** With O=C1NC(=O)C(=Cc2ccc3nccc(-c4ccncc4)c3c2)S1 as the molecule, how does the Potency read?
**A.** The Potency was 743 nM (active).

**Q.** For O=C1NC(O)CCN1[C@@H]1O[C@H](CO)[C@H](O)[C@H]1O (stereo partly specified), which “activity change, negative = inhibition” value is on record?
**A.** The value was -16.7% (inactive).

**Q.** With C[C@@]12C(=O)OC(=O)[C@@]1(C)C1CCC2O1 as the molecule, how does the Potency read?
**A.** The Potency was 3720 nM (active).

**Q.** For CC[C@]12C=CCN3CC[C@@]4(c5cc([C@@]6(C(=O)OC)C[C@H]7C[C@@H](C(C)(F)F)CN(Cc8c6[nH]c6ccccc86)C7)c(OC)cc5N(C)[C@H]4[C@@](O)(C(=O)OC)[C@H]1OC(C)=O)[C@@H]32, which Potency is on record?
**A.** The Potency was 7430 nM (active).

**Q.** With COC(=O)[C@@H]1[C@H]2C[C@@H]3c4[nH]c5ccccc5c4CCN3C[C@@H]2CC[C@@H]1O as the molecule, how does the “activity change, negative = inhibition” value read?
**A.** The value was 13.3% (inactive).

**Q.** With C[C@H](NCc1ccc2c(c1)nc(NC(=O)c1ccc(-c3cn[nH]c3)s1)n2CCc1ccccc1)C(C)(C)C as the molecule, how does the Potency read?
**A.** The Potency was 8330 nM (active).

**Q.** With C[C@@H](Oc1ccc2[nH]nc(C=Cc3cnn(CCO)c3)c2c1)c1c(Cl)cncc1Cl as the molecule, how does the “activity change, negative = inhibition” value read?
**A.** The value was -5.37% (inactive).

assay: qHTS of pediatric cancer cell lines to identify multiple opportunities for drug repurposing: Primary screen for TC32 cells (AID 1347089); conditions: TC32 Ewing sarcoma viability, CellTiter-Glo luminescence, 48 h; series mostly up to 45.8 µM; activity change, negative = cytotoxic: at the top concentration; further: nearly all actives have a fitted effect of over 60% in size; on activity change, negative = cytotoxic: on the % scale 0 is the no-effect control and ±100 the full control effect
Outline: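 A viability screen of TC32 cells was run over 48 h, with primary MIPE doses spanning 0.78 nM–46 µM and NPC doses 0.59 nM–46 µM. ATP luminescence (CellTiter-Glo) served as the read-out.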

**Q.** For N[C@H]1CN(c2c(F)cc3c(=O)c(C(=O)O)cn(C4C[C@@H]4F)c3c2Cl)CC12CC2 (stereo partly specified), which “activity change, negative = cytotoxic” value is on record?
**A.** The value was 3.78% (inactive).

**Q.** Which Potency does the source give for CC(C)Oc1ccc(C(=O)N[C@H](CNC(=O)CN(C)C)Cc2ccc(-c3cn4cccc([C@H](C)O)c4n3)cc2)cc1Cl here?
**A.** The Potency was 370 nM (active).

**Q.** With C=CC(=O)Nc1cccc(Nc2nc(NC3CCC(N(C)C)CC3)nc3c2ncn3C(C)C)c1 (stereo unspecified) as the molecule, how does the Potency read?
**A.** The Potency was 1470 nM (active).

**Q.** Which “activity change, negative = cytotoxic” value does the source give for CCc1nc(-c2cccc(C)c2)c(-c2ccnc(NC(=O)c3ccccc3)c2)s1 here?
**A.** The value was -0.971% (inactive).

**Q.** Which Potency does the source give for CC[C@@]1([C@@H]2O[C@@H]([C@H]3O[C@@](O)(CO)[C@H](C)C[C@H]3C)C[C@H]2C)CC[C@H]([C@]2(C)CC[C@]3(C[C@H](O)[C@@H](C)[C@@H]([C@@H](C)[C@@H](OC)[C@H](C)C(=O)O)O3)O2)O1 here?
**A.** The Potency was 1610 nM (active).

**Q.** With CCOc1cc2c(c(F)c1OCC)C(=N)N(CC(=O)c1cc(N3CCOCC3)c(OC)c(C(C)(C)C)c1)C2 as the molecule, how does the “activity change, negative = cytotoxic” value read?
**A.** The value was -0.722% (inactive).

**Q.** For CC(C)(N)c1ccc(-c2nc3ccccc3nc2-c2ccccc2)cc1, which “activity change, negative = cytotoxic” value is on record?
**A.** Its value is 2.03% (inactive).

**Q.** Which activity change, negative = cytotoxic does the source give for CC(C)(C)[C@H](NC(=O)c1ccc(N)c(Cl)c1)C(=O)N1CCC[C@@H]1C(=O)N[C@H](C#N)CC(=O)O here?
**A.** The activity change, negative = cytotoxic was 10.4% [at 4.81 µM] (inactive).

**Q.** For O=C(NNC(=O)c1ccc(CNS(=O)(=O)c2ccc(F)c(Cl)c2)cc1)c1ccccc1, which “activity change, negative = cytotoxic” value is on record?
**A.** The value was 16.3% (inactive).

**Q.** For C[C@@H](NCc1cc2ccccc2[nH]1)c1cccc2ccccc12, which “activity change, negative = cytotoxic” value is on record?
**A.** Its value is 10.1% (inactive).

**Q.** With COc1cc(OC)c(C=CS(=O)(=O)Cc2ccc(OC)c(NCC(=O)O)c2)c(OC)c1 as the molecule, how does the Potency read?
**A.** The Potency was 294 nM (active).

**Q.** For O=c1c(O)c(-c2ccc(O)c(O)c2)oc2cc(O)ccc12, which “activity change, negative = cytotoxic” value is on record?
**A.** Its value is -7.69% (inactive).

**Q.** For Oc1cc2c(cc1O)C1c3ccc(O)c(O)c3OCC1(O)C2 (stereo unspecified), which “activity change, negative = cytotoxic” value is on record?
**A.** Its value is 15.1% (inactive).

**Q.** Which “activity change, negative = cytotoxic” value does the source give for C=C(C)[C@@H]1CC[C@]2(C(=O)O)CC[C@]3(C)[C@H](CC[C@@H]4[C@@]5(C)CC[C@H](O)C(C)(C)[C@@H]5CC[C@]43C)[C@@H]12 here?
**A.** The value was 1.31% (inactive).

**Q.** Which “activity change, negative = cytotoxic” value does the source give for COc1ccc(C(C)=O)c(O)c1 here?
**A.** Its value is 5.67% (inactive).

**Q.** With CC(C)C[C@H](NC(=O)CNC(=O)c1cc(Cl)ccc1Cl)B1OC(=O)CC(CC(=O)O)(C(=O)O)O1 (stereo partly specified) as the molecule, how does the Potency read?
**A.** The Potency was 2940 nM (active).

**Q.** Which “activity change, negative = cytotoxic” value does the source give for CC(=O)O[C@H]1C[C@@H]2CC[C@H]3[C@H]4C[C@H]([N+]5(C)CCCCC5)[C@@H](OC(C)=O)[C@@]4(C)CC[C@@H]3[C@@]2(C)C[C@H]1N1CCCCC1 here?
**A.** Its value is 5.96% (inactive).

**Q.** With Nc1cccc2c1C(=O)N(C1CCC(=O)NC1=O)C2=O (stereo unspecified) as the molecule, how does the “activity change, negative = cytotoxic” value read?
**A.** The value was 9.45% (inactive).

**Q.** For COc1cccc2c1C(=O)c1c(O)c3c(c(O)c1C2=O)C[C@@](O)(C(=O)CO)C[C@@H]3O[C@H]1C[C@H](N)[C@H](OC2CCCCO2)[C@H](C)O1 (stereo partly specified), which Potency is on record?
**A.** Its Potency is 3700 nM (active).

**Q.** For CC(C)(O)CC[C@@H](O)[C@](C)(O)[C@H]1CC[C@@]2(O)C3=CC(=O)[C@@H]4C[C@@H](O)[C@@H](O)C[C@]4(C)[C@@H]3CC[C@]12C, which “activity change, negative = cytotoxic” value is on record?
**A.** The value was 3.11% (inactive).

**Q.** Which “activity change, negative = cytotoxic” value does the source give for OCC(O)C(O)C(O)CO (stereo unspecified) here?
**A.** The value was 2.98% (inactive).

**Q.** With O=C(O)C(=O)Nc1cccc(C2=NN=N[N]2)c1 as the molecule, how does the “activity change, negative = cytotoxic” value read?
**A.** Its value is -0.185% (inactive).

**Q.** For C=C1CCC2[C@](C)(CO)C(O)CC[C@]2(C)C1CC=C1C(=O)OCC1O (stereo partly specified), which “activity change, negative = cytotoxic” value is on record?
**A.** The value was 7.2% [at 92.2 µM] (inactive).

**Q.** With C[C@H](NC(=O)Cc1cc(F)cc(F)c1)C(=O)N[C@H](C(=O)OC(C)(C)C)c1ccccc1 as the molecule, how does the “activity change, negative = cytotoxic” value read?
**A.** The value was -4.36% (inactive).

**Q.** For CNC(=O)c1cccc(-c2ccc3c(N4CCOC[C@H]4C)nc(N4CCOC[C@H]4C)nc3n2)c1, which Potency is on record?
**A.** The Potency was 523 nM (active).

**Q.** Which “activity change, negative = cytotoxic” value does the source give for CCC[C@H]1C[C@H](C(=O)N[C@@H]([C@@H]2O[C@@H](SC)[C@@H](O)[C@@H](O)[C@@H]2O)[C@H](C)Cl)N(C)C1 here?
**A.** Its value is -1.63% (inactive).

**Q.** Which “activity change, negative = cytotoxic” value does the source give for C[C@H]1O[C@H](O[C@H]2[C@H](O)[C@@H](O)[C@@H](O[C@H]3[C@H](O)[C@@H](O)C(O)O[C@H]3CO)O[C@H]2CO)[C@H](O)[C@@H](O)[C@H]1N[C@H]1C=C(CO)[C@@H](O)[C@H](O)[C@@H]1O (stereo partly specified) here?
**A.** Its value is 7.36% (inactive).

**Q.** Which “activity change, negative = cytotoxic” value does the source give for C=C[C@@H]1CN2CCC1C[C@H]2[C@H](O)c1ccnc2ccc(OC)cc12 (stereo partly specified) here?
**A.** The value was 10% (inactive).

**Q.** With CN(N=O)C(=O)N[C@H]1C(O)OC(CO)[C@@H](O)[C@H]1O (stereo partly specified) as the molecule, how does the “activity change, negative = cytotoxic” value read?
**A.** Its value is -2.9% (inactive).

**Q.** With CC(=O)[C@]1(O)Cc2c(O)c3c(c(O)c2[C@@H](O[C@H]2C[C@H](N)[C@@H](O)[C@H](C)O2)C1)C(=O)c1ccccc1C3=O as the molecule, how does the Potency read?
**A.** Its Potency is 587 nM (active).

**Q.** Which “activity change, negative = cytotoxic” value does the source give for O=S(=O)(O)CCSSCCS(=O)(=O)O here?
**A.** Its value is 6.72% (inactive).

**Q.** Which Potency does the source give for COC[C@H](NC(=O)c1cnc(C)s1)C(=O)N[C@@H](COC)C(=O)N[C@@H](Cc1ccccc1)C(=O)[C@@]1(C)CO1 here?
**A.** The Potency was 587 nM (active).

**Q.** For O=C1NC(=O)C(=Cc2ccc3nccc(-c4ccncc4)c3c2)S1, which Potency is on record?
**A.** The Potency was 523 nM (active).

**Q.** With O=C1NC(O)CCN1[C@@H]1O[C@H](CO)[C@H](O)[C@H]1O (stereo partly specified) as the molecule, how does the “activity change, negative = cytotoxic” value read?
**A.** The value was 2.24% (inactive).

**Q.** For C[C@@]12C(=O)OC(=O)[C@@]1(C)C1CCC2O1, which Potency is on record?
**A.** The Potency was 13100 nM (active).

**Q.** Which Potency does the source give for CC[C@]12C=CCN3CC[C@@]4(c5cc([C@@]6(C(=O)OC)C[C@H]7C[C@@H](C(C)(F)F)CN(Cc8c6[nH]c6ccccc86)C7)c(OC)cc5N(C)[C@H]4[C@@](O)(C(=O)OC)[C@H]1OC(C)=O)[C@@H]32 here?
**A.** The Potency was 58.7 nM (active).

**Q.** With COC(=O)[C@@H]1[C@H]2C[C@@H]3c4[nH]c5ccccc5c4CCN3C[C@@H]2CC[C@@H]1O as the molecule, how does the “activity change, negative = cytotoxic” value read?
**A.** The value was 20% (inactive).

**Q.** For C[C@H](NCc1ccc2c(c1)nc(NC(=O)c1ccc(-c3cn[nH]c3)s1)n2CCc1ccccc1)C(C)(C)C, which Potency is on record?
**A.** The Potency was 9300 nM (active).

**Q.** For C[C@@H](Oc1ccc2[nH]nc(C=Cc3cnn(CCO)c3)c2c1)c1c(Cl)cncc1Cl, which Potency is on record?
**A.** Its Potency is 18600 nM (active).
